Assay results from article PMC7862700, “An all-to-all approach to the identification of sequence-specific readers for epigenetic DNA modifications on cytosine”.

Legend:
Assay in all cases: DAPPL (digital affinity profiling via proximity ligation, sequencing); 10 mM Tris-HCl pH 7.5, 50 mM NaCl, 1 mM DTT, 4% glycerol, room temperature, 30 min; GST-TFs on glutathione beads, 16-mer random dsDNA library, 0.1% formaldehyde crosslink after washing; high values mean tight binding
FLI1 = target: T1, FLI1 (Homo sapiens, UniProt Q01543 1-452); conditions: protein: recombinant; tags: N-terminal GST; dsDNA, one strand shown
T1 sequence: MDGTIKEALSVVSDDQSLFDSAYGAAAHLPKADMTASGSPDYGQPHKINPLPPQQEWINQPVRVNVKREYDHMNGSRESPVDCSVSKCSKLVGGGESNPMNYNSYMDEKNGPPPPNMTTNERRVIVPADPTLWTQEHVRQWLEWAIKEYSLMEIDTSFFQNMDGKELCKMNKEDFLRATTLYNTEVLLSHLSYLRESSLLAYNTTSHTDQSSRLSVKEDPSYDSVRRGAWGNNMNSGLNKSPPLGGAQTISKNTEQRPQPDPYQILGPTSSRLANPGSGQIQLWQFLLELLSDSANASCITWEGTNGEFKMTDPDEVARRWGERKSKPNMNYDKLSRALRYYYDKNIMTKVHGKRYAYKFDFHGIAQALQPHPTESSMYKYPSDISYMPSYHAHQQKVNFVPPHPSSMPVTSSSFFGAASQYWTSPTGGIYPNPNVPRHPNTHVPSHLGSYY
Procedure, shortened: (§1)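 Pools of DNA-barcoded human transcription factors, expressed in yeast as GST fusions on glutathione beads and combined with a tag-only sample, were incubated with 200 nmole of a 16-mer random double-stranded DNA library. Incubation took 30 min at room temperature in Tris/NaCl/DTT/glycerol buffer and was followed by washing, 0.1% formaldehyde crosslinking, proximity ligation (BsaI/T4 ligase, 1 h, 37 °C), PCR amplification and sequencing on an Illumina NextSeq500. Binding signal is the ratio of a hexamer's read frequency for a factor to its frequency for the tag-only sample.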

ELK1 = target: T2, ELK1 (Homo sapiens, UniProt P19419 1-428); conditions: protein: recombinant; tags: N-terminal GST; dsDNA, one strand shown
T2 sequence: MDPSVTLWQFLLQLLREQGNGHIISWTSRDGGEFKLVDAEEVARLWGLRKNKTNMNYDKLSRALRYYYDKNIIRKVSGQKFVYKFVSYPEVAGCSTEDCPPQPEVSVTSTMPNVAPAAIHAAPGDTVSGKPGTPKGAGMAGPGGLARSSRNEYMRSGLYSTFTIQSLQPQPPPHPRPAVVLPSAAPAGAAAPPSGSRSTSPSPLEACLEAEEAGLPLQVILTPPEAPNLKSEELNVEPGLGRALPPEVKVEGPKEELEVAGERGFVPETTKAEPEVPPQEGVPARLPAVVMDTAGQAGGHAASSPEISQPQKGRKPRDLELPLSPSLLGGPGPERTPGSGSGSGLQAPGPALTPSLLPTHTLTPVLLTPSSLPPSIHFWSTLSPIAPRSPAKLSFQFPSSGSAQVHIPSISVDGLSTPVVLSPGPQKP
Procedure, shortened: as §1

GABPA = target: T3, GABPA (Homo sapiens, UniProt Q06546 1-454); conditions: protein: recombinant; tags: N-terminal GST; dsDNA, one strand shown
T3 sequence: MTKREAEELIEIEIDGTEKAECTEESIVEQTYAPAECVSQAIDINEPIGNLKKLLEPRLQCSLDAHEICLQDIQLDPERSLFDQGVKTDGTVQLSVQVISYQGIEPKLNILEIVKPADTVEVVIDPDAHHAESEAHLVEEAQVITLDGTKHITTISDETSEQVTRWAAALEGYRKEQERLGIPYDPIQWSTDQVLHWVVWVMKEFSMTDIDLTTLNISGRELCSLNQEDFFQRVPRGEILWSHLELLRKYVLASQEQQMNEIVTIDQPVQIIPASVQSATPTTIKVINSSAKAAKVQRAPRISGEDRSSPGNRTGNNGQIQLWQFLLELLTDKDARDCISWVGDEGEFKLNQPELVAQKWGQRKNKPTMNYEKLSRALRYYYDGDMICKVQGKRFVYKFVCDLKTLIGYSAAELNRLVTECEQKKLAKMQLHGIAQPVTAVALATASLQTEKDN
Procedure, shortened: as §1

ERG = target: T4, ERG (Homo sapiens, UniProt P11308 1-479); conditions: protein: recombinant; tags: N-terminal GST; dsDNA, one strand shown
T4 sequence: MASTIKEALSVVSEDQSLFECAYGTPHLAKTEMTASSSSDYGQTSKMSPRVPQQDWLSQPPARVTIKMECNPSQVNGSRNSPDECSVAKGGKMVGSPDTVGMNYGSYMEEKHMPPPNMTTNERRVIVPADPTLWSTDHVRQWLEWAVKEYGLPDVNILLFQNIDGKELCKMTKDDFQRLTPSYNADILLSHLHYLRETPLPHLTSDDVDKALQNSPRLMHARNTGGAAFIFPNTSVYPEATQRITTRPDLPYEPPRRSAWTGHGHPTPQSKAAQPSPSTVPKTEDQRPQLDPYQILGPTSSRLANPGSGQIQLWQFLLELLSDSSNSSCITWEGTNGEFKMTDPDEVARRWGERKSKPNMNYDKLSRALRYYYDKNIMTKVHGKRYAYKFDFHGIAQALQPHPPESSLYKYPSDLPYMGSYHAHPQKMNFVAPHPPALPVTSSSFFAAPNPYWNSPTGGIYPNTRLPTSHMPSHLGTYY
Procedure, shortened: as §1

ELF1 = ELF1 (Homo sapiens, UniProt P32519 1-619); conditions: protein: recombinant; tags: N-terminal GST; dsDNA, one strand shown
Sequence of ELF1 (P32519 whole entry): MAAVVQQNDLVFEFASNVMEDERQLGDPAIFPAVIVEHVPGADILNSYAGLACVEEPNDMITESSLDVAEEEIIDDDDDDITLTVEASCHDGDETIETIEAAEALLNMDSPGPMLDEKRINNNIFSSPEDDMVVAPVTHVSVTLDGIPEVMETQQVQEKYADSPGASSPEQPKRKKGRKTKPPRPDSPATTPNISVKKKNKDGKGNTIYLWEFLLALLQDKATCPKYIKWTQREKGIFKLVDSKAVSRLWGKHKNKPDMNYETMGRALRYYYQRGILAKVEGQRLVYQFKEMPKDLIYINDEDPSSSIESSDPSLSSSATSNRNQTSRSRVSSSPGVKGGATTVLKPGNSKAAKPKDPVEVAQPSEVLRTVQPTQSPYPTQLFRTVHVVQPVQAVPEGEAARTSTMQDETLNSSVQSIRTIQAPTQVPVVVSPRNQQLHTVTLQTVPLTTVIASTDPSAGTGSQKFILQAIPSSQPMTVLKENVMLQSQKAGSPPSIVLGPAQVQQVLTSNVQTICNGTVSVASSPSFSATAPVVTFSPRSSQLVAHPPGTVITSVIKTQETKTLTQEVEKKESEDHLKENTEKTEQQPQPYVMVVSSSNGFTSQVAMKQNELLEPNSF
Procedure, shortened: as §1

EHF = target: T5, EHF (Homo sapiens, UniProt Q9NZC4 1-300); conditions: protein: recombinant; tags: N-terminal GST; dsDNA, one strand shown
T5 sequence: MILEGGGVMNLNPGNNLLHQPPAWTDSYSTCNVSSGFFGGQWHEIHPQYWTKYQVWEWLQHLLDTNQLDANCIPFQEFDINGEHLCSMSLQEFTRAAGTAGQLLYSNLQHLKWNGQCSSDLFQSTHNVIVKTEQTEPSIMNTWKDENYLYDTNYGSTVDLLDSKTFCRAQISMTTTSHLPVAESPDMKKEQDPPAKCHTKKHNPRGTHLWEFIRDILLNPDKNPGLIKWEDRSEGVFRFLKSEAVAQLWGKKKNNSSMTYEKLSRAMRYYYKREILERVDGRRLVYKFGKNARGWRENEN
Procedure, shortened: as §1

SPI1 = SPI1 (Homo sapiens, UniProt P17947 1-270); conditions: protein: recombinant; tags: N-terminal GST; dsDNA, one strand shown
Procedure, shortened: as §1

SPIB = SPIB (Homo sapiens, UniProt Q01892 1-262); conditions: protein: recombinant; tags: N-terminal GST; dsDNA, one strand shown
Sequence of SPIB (Q01892 whole entry): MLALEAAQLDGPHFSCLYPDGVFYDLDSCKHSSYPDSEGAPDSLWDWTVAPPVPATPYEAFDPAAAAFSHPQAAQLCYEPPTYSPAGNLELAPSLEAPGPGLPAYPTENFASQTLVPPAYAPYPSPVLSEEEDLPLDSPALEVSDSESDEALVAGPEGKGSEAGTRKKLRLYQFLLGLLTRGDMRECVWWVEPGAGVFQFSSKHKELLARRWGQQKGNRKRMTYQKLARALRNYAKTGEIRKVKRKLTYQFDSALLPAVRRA
Procedure, shortened: as §1

ELK3 = target: T6, ELK3 (Homo sapiens, UniProt P41970 1-407); conditions: protein: recombinant; tags: N-terminal GST; dsDNA, one strand shown
T6 sequence: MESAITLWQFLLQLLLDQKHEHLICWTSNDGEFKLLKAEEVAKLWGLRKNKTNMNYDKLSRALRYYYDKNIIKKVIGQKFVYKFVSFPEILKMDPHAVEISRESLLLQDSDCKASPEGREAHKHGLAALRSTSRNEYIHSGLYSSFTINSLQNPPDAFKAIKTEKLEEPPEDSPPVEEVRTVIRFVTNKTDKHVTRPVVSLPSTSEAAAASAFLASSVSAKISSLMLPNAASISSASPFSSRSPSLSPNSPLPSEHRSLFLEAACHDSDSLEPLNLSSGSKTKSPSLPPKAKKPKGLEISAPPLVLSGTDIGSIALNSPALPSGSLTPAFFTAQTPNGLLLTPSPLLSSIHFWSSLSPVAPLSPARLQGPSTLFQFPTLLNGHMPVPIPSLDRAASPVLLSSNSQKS
Procedure, shortened: as §1

FEV = target: T7, FEV (Homo sapiens, UniProt Q99581 1-238); conditions: protein: recombinant; tags: N-terminal GST; dsDNA, one strand shown
T7 sequence: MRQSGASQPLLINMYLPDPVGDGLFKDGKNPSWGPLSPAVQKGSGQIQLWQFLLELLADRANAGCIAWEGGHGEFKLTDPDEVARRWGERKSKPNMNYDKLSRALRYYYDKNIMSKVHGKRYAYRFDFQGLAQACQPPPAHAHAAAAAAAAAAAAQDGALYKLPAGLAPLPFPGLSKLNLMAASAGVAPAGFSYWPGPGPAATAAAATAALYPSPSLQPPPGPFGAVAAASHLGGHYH
Procedure, shortened: as §1

ETV5 = ETV5 (Homo sapiens, UniProt P41161 1-510); conditions: protein: recombinant; tags: N-terminal GST; dsDNA, one strand shown
Sequence of ETV5 (P41161 whole entry): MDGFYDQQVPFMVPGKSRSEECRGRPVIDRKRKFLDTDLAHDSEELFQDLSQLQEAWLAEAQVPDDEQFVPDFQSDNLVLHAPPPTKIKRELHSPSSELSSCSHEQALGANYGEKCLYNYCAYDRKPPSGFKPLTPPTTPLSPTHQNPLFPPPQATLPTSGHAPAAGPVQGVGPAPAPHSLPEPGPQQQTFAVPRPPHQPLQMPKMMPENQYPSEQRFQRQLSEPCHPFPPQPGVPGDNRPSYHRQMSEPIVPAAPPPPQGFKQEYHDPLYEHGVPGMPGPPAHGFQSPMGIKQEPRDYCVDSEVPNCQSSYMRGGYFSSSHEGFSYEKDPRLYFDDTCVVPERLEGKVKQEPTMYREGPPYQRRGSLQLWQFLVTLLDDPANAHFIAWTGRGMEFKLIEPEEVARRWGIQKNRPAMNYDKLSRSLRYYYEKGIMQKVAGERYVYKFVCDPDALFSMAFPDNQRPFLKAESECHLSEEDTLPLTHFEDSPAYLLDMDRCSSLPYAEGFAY
Procedure, shortened: as §1

HSF1 = HSF1 (Homo sapiens, UniProt Q00613 1-529); conditions: protein: recombinant; tags: N-terminal GST; chain copies: 3; dsDNA, one strand shown
Sequence of HSF1 (Q00613 whole entry): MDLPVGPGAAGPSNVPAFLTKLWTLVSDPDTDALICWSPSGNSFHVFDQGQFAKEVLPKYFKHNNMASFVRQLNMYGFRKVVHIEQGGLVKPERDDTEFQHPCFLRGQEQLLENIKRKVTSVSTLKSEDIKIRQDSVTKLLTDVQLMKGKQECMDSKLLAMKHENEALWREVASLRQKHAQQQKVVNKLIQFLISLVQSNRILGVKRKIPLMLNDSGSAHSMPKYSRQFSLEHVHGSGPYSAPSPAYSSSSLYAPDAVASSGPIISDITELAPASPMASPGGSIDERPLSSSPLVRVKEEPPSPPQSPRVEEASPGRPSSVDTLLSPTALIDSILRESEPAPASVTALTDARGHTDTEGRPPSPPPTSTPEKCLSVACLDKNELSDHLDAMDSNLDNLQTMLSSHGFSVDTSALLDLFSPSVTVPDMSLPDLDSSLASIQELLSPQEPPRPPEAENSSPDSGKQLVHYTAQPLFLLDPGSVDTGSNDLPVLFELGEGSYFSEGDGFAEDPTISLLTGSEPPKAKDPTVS
Procedure, shortened: as §1

SPIC = target: T8, SPIC (Homo sapiens, UniProt Q8N5J4 1-248); conditions: protein: recombinant; tags: N-terminal GST; dsDNA, one strand shown
T8 sequence: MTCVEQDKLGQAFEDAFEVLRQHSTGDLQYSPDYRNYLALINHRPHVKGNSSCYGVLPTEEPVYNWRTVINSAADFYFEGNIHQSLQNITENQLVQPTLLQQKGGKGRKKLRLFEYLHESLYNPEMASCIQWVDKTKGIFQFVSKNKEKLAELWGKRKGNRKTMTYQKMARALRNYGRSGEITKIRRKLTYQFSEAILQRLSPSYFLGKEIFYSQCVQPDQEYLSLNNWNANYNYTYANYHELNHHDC
Procedure, shortened: as §1

ELF4 = ELF4 (Homo sapiens, UniProt Q99607 1-663); conditions: protein: recombinant; tags: N-terminal GST; dsDNA, one strand shown
Sequence of ELF4 (Q99607 whole entry): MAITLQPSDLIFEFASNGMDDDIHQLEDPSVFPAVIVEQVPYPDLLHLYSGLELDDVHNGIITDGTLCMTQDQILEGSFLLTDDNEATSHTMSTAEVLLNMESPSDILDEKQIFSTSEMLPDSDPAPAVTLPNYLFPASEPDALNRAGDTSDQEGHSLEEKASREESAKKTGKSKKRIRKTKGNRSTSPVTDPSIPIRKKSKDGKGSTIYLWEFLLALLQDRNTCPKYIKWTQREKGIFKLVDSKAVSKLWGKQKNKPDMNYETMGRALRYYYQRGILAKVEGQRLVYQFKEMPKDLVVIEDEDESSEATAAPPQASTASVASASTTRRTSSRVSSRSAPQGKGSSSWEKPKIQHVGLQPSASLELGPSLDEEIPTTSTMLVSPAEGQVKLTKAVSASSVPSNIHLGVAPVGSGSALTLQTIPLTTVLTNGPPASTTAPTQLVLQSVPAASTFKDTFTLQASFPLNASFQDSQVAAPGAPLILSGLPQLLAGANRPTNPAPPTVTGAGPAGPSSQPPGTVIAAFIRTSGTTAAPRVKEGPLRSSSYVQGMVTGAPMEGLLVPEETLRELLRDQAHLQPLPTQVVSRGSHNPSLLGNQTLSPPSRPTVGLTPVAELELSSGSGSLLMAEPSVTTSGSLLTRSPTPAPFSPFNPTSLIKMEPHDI
Procedure, shortened: as §1

ELK4 = target: T9, ELK4 (Homo sapiens, UniProt P28324-2 1-405); conditions: protein: recombinant; tags: N-terminal GST; dsDNA, one strand shown
T9 sequence: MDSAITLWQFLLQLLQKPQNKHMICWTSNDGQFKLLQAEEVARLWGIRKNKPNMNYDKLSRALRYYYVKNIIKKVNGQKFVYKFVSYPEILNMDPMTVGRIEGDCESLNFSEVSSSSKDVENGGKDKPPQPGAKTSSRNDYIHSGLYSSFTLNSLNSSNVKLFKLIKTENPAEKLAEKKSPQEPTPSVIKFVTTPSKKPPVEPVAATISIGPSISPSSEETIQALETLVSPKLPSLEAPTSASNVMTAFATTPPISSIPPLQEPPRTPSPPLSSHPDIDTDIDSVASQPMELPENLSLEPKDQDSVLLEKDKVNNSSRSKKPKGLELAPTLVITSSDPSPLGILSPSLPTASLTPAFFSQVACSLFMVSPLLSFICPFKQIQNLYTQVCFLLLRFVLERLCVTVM
Procedure, shortened: as §1

ETV2 = target: T10, ETV2 (Homo sapiens, UniProt O00321 1-342); conditions: protein: recombinant; tags: N-terminal GST; dsDNA, one strand shown
T10 sequence: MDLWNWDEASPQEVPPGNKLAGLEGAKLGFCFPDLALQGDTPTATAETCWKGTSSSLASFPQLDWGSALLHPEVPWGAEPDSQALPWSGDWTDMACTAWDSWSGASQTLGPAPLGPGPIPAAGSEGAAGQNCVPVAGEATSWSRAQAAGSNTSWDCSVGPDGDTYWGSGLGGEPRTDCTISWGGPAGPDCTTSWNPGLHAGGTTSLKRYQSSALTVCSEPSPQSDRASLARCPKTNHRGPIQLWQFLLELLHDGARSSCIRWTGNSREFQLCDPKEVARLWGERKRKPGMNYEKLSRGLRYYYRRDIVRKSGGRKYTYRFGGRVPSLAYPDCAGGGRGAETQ
Procedure, shortened: as §1

ELF3 = target: T11, ELF3 (Homo sapiens, UniProt P78545 1-371); conditions: protein: recombinant; tags: N-terminal GST; dsDNA, one strand shown
T11 sequence: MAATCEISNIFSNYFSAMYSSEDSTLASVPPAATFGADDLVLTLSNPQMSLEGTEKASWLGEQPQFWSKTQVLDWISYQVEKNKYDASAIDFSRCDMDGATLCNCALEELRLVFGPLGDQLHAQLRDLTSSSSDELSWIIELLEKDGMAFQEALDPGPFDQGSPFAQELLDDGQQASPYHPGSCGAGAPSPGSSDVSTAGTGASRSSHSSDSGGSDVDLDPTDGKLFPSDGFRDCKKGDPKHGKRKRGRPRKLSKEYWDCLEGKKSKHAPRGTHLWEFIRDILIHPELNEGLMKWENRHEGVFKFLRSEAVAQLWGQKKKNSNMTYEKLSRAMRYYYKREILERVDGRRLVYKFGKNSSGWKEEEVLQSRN
Procedure, shortened: as §1

CRX = CRX (Homo sapiens, UniProt O43186 1-299); conditions: protein: recombinant; tags: N-terminal GST; dsDNA, one strand shown
Sequence of CRX (O43186 whole entry): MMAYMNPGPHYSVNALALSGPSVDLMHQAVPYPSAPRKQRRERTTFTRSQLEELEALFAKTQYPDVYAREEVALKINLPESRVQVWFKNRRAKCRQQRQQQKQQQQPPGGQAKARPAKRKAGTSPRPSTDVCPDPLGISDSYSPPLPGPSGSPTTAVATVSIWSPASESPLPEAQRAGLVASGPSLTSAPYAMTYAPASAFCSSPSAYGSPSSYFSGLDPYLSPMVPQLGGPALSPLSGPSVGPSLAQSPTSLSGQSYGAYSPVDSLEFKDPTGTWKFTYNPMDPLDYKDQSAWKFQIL
Procedure, shortened: as §1

ETV1 = ETV1 (Homo sapiens, UniProt P50549 1-477); conditions: protein: recombinant; tags: N-terminal GST; dsDNA, one strand shown
Sequence of ETV1 (P50549 whole entry): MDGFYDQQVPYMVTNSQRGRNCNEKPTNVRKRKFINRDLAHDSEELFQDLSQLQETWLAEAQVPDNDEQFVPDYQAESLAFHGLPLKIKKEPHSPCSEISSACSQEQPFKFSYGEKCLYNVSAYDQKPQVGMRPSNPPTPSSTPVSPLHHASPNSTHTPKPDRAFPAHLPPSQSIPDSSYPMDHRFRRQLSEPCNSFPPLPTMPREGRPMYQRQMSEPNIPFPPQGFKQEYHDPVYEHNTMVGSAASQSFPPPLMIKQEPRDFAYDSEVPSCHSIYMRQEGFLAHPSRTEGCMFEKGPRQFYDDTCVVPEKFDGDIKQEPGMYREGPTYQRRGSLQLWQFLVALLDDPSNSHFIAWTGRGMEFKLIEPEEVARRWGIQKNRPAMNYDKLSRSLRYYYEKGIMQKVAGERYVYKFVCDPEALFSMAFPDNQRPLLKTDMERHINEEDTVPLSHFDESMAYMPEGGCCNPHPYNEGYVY
Procedure, shortened: as §1

For ACGGCT, the binding signal (FLI1) was 1.02 fold enrichment (6-mer frequency, TF over GST control), the binding signal (ELK1) was 1.16 fold enrichment (6-mer frequency, TF over GST control) and the binding signal (GABPA) was 1.13 fold enrichment (6-mer frequency, TF over GST control). For the same sequence, the binding signal (ERG) was 1.12 fold enrichment (6-mer frequency, TF over GST control), the binding signal (ELF1) was 1.08 fold enrichment (6-mer frequency, TF over GST control) and the binding signal (EHF) was 1 fold enrichment (6-mer frequency, TF over GST control). For the same sequence, the binding signal (SPI1) was 1.18 fold enrichment (6-mer frequency, TF over GST control), the binding signal (SPIB) was 1.14 fold enrichment (6-mer frequency, TF over GST control) and the binding signal (ELK3) was 1.05 fold enrichment (6-mer frequency, TF over GST control). The binding signal (FEV) was 1.2 fold enrichment (6-mer frequency, TF over GST control), the binding signal (ETV5) was 1.13 fold enrichment (6-mer frequency, TF over GST control) and the binding signal (HSF1) was 1.13 fold enrichment (6-mer frequency, TF over GST control). For the same sequence, the binding signal (SPIC) was 1.1 fold enrichment (6-mer frequency, TF over GST control), the binding signal (ELF4) was 1.1 fold enrichment (6-mer frequency, TF over GST control) and the binding signal (ELK4) was 1.14 fold enrichment (6-mer frequency, TF over GST control). The binding signal (ETV2) was 1.07 fold enrichment (6-mer frequency, TF over GST control), the binding signal (ELF3) was 1.13 fold enrichment (6-mer frequency, TF over GST control) and the binding signal (CRX) was 1.36 fold enrichment (6-mer frequency, TF over GST control). For the same sequence, the binding signal (ETV1) was 1.05 fold enrichment (6-mer frequency, TF over GST control).
